Data published in PubChem BioAssay (Tox21).
Results filed as inconclusive are left out. Calls of active or inactive are those of the source. Calls follow the shape of the dose curve; as a rule, active = well fitted activation curve with a large enough effect in the signal ratio in the repeat runs (not every such curve was filed as active); inconclusive = weak or mixed curves, or effect the other way; inactive = no such curve, though single readings can be large or run the other way; the % refers to the signal ratio.

The molecules below were run against Peroxisome proliferator-activated receptor gamma (Homo sapiens) (UniProt P37231) (assay: qHTS assay to identify small molecule agonists of the peroxisome proliferator-activated receptor gamma (PPARg) signaling pathway (AID 743094)). Conditions: HEK293H PPARg-UAS-bla, beta-lactamase FRET ratio, 17 h; series mostly up to 57 µM.
Excerpt: U.S. Tox21 Program National Center for Advancing Translational Sciences [NCATS] NIH Chemical Genomics Center [NCGC] U.S. Environmental Protection Agency [EPA] National Institutes of Environmental Health Sciences [NIEHS] National Toxicology Program [NTP] U.S. Food and Drug Administration [FDA] Tox21 Assay Overview: The peroxisome proliferator-activated receptors (PPARs) are lipid-activated transcription factors of the nuclear receptor superfamily with three distinct subtypes namely PPAR alpha, PPAR delta (also called PPAR beta) and PPAR gamma (PPARg). All these subtypes heterodimerize with Retinoid X receptor (RXR) and these heterodimers regulate transcription of various genes. PPAR-gamma receptor (glitazone receptor) is involved in the regulation of glucose and lipid metabolism. To identify the compounds that activate PPAR-gamma signaling, GeneBLAzer PPAR gamma UAS-bla HEK293H cell line (Invitrogen, Carlsbad, CA, USA) containing a beta-lactamase reporter gene under control of the control of an upstream activator sequence (UAS) stably integrated into HEK293H cells was used to screen Tox21 compound library.
Tox21 Assay Protocol Summary: PPARg-bla cells were dispensed at 3000 cells/6uL/well in 1536-well black wall/clear bottom plates using a Multidrop Combi (Thermo Fisher Scientific, Waltham, MA) dispenser. After the assay plates were incubated at 37C and 5% CO2 for 5 h, 23 nL of compounds dissolved in DMSO, positive controls or DMSO only was transferred to the assay plate by a Pintool station (Kalypsys, San Diego, CA). The assay plates were incubated at 37C for 17 h. After 1 uL of LiveBLAzerTM B/G FRET substrate was added using a Bioraptr Flying Reagent Dispenser (FRD) workstation (Beckman Coulter, Indianapolis, IN, USA), the plates were incubated at room temperature for 1 h, and fluorescence intensity was measured by an Envision plate reader (PerkinElmer, Shelton, CT).

Sequence of Peroxisome proliferator-activated receptor gamma (Homo sapiens) (P37231 whole entry, looked up): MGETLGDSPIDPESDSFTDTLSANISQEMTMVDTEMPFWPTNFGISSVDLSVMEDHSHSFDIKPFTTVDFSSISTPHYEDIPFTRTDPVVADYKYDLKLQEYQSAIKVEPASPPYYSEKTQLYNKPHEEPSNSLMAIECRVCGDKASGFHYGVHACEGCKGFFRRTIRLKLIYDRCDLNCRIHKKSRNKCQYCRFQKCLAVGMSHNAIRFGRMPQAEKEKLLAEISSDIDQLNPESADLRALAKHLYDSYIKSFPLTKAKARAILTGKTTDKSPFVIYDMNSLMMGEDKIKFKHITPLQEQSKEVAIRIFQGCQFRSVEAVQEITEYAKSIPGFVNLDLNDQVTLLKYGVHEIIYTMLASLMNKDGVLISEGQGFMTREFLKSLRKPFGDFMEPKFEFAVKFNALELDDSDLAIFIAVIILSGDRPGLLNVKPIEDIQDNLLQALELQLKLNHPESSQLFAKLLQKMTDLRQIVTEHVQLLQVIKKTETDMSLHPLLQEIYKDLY

Structure (SMILES) | outcome
COc1ccc(OC)cc1 | inactive
CC(C)c1cccc(C(C)C)c1 | inactive
C=CC(=O)OCCC(=O)O | inactive
Nc1nc(N)nc(-c2ccccc2)n1 | inactive
COCCOC(=O)c1ccccc1C(=O)OCCOC | inactive
N#Cc1ccccc1 | inactive
CC(C)OP(=O)(CP(=O)(OC(C)C)OC(C)C)OC(C)C | inactive
CCO[Si](CCCN)(OCC)OCC | inactive
COc1ccc(C)cc1N | inactive
c1ccc2c(c1)Cc1ccccc1-2 | inactive
C[C@]12CC[C@@H]3c4ccc(O)cc4CC[C@H]3[C@@H]1C[C@@H](O)[C@@H]2O | inactive
COCCCN | inactive
CCOC(=O)c1ccc(N)cc1 | inactive
Cc1ccc(S(=O)(=O)N=C=O)cc1 | inactive
CNC(=S)N(C)C | inactive
COc1cc(OC)c(C(=O)CCCN2CCCC2)c(OC)c1 | inactive
CCCCCCCCCCCC(=O)OC | inactive
CC(=O)c1ccc(O)cc1 | inactive
CCNC(=S)NCC | inactive
Brc1ccc(Br)c(Br)c1 | inactive

Structure (SMILES) | outcome
C=Cc1ccc(C)cc1 | inactive
CC(C)CC(C)O (stereo not given) | inactive
CC(C)CCCCCCCOC(=O)CCCCC(=O)OCCCCCCCC(C)C | inactive
O=C(O)c1ccc(S(=O)(=O)N(Cl)Cl)cc1 | inactive
C=C(C)CNCC | inactive
CCCCCCC=O | inactive
CSc1ccc(Cl)cc1 | inactive
C[C@]12CCC(=O)C=C1CC[C@@H]1[C@@H]2[C@@H](O)C[C@@]2(C)[C@H]1CC[C@]2(O)C(=O)CO | inactive
CC(=O)OC1CC(C)OC(C)O1 (stereo not given) | inactive
CC(C)OC(=O)COc1ccc(Cl)cc1Cl | inactive
C=CCc1ccc(OC)c(OC)c1 | inactive
CC(=O)Oc1ccc(C)cc1 | inactive
OCc1ccccc1 | inactive
CCCOC(=O)c1ccccc1 | inactive
Cc1ccc(C(C)C)c(O)c1 | inactive
N[C@H](Cc1c[nH]c2ccccc12)C(=O)O | inactive
NCCNCCN | inactive
CC(=O)OCc1ccccc1 | inactive
CC(=O)CC(C)(C)O | inactive
CCc1ccccc1CC | inactive
